# “And” between values parts separate entries of the source, which are not always exact repeats. Equal values may be shown once. In all, about 360,000 compounds went through this assay and about 2,400 (0.67%) were called active.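 How the source made its calls: active means compounds whose normalised, plate-corrected inhibition of enzyme fluorescence in the single-dose primary screen is 50% or more; inactive means the rest.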 The list comes from a sample in which actives are over-represented; it also holds similar structures and randomly drawn compounds.
# Molecular target: Fatty acid synthase (Homo sapiens) (UniProt P49327)
# Sequence (P49327 whole entry, looked up, the tested form may be a part): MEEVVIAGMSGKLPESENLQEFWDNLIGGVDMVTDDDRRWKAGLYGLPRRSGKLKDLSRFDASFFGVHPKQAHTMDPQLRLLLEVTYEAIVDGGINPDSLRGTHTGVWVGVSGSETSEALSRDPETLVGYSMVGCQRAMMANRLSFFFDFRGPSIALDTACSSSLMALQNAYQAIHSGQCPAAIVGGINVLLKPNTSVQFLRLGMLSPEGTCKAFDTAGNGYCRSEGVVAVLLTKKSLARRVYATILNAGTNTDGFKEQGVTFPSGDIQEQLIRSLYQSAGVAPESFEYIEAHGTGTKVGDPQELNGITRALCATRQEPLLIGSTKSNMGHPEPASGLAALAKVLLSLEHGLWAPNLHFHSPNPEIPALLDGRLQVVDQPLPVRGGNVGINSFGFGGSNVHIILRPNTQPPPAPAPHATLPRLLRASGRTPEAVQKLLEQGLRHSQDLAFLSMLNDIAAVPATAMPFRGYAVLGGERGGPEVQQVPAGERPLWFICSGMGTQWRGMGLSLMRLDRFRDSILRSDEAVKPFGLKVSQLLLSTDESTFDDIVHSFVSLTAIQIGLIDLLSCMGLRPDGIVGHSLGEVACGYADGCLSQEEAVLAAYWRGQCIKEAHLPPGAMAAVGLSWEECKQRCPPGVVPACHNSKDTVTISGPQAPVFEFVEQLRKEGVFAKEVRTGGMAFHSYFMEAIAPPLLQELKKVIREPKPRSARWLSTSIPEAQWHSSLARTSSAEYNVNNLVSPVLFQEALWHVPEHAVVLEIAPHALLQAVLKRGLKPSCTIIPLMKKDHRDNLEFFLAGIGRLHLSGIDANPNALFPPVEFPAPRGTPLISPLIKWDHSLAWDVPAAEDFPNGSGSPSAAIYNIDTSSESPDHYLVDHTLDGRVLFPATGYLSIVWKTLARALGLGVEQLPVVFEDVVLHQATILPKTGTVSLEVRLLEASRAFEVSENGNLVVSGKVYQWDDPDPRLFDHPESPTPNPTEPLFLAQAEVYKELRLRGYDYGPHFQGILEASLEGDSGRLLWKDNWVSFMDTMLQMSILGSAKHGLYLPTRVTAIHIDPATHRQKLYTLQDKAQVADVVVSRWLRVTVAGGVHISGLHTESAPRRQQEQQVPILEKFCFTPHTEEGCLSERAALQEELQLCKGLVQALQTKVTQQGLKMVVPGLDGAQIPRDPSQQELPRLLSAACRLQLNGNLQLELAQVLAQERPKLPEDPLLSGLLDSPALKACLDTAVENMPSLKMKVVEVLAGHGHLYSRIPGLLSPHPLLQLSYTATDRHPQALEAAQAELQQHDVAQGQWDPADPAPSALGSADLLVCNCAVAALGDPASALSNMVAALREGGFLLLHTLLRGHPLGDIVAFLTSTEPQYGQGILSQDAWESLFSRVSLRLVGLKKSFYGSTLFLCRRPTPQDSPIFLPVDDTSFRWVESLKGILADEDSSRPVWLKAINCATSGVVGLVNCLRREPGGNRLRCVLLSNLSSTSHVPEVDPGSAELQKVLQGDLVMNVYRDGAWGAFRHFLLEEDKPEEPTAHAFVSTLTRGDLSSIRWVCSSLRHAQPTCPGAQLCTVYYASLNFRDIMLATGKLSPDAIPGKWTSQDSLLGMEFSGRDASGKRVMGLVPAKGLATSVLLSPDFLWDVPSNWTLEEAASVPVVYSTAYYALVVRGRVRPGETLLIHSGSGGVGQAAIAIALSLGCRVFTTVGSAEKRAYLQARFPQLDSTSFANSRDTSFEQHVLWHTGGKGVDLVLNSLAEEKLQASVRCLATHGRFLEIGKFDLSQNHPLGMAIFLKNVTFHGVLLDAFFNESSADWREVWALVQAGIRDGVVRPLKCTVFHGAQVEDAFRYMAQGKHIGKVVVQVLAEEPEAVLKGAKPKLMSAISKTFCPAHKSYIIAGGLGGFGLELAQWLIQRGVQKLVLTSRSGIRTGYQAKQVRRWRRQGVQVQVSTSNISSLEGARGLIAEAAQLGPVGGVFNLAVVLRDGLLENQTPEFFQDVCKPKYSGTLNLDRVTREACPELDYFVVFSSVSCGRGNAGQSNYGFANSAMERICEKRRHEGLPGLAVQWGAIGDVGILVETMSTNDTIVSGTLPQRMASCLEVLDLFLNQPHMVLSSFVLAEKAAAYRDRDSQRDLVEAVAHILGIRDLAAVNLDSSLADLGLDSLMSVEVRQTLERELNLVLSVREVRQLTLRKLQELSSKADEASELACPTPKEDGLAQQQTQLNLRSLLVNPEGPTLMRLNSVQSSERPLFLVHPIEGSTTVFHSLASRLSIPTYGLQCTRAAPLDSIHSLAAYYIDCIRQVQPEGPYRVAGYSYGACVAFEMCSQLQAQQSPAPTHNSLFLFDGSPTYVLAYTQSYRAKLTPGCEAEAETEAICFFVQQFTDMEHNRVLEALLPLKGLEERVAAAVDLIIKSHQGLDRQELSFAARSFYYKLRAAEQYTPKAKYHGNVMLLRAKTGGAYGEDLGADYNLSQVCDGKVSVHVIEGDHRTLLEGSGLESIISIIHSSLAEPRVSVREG
# Test: FAS thioesterase domain inhibitors, primary screen, biochemical, fluorescence intensity, uHTS (AID 602261);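 further: 0% = DMSO with enzyme and 100% = substrate without enzyme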
# Conditions: recombinant FAS-TE, OMFH fluorogenic substrate, fluorescence endpoint; at 15 µM; active compounds read high
row,Structure (SMILES),inhibition
1,Cc1ccc(C2SCC(=O)N2c2ccccc2)cc1 (configuration not stated),-5.6% (inactive)
2,Cc1nn(CCOc2ccc(Br)cc2)c(C)c1[N+](=O)[O-],62.3% (active)
3,Cc1ccc(C2=NN(C(=O)CSc3nc(N)cc(N)n3)C(c3ccco3)C2)cc1 (configuration not stated),1.5% (inactive)
4,Cc1csc(SCC(=O)N(c2ccccc2)C(C)C)n1,-7.2% (inactive)
5,COc1ccc(NS(=O)(=O)c2cc(NC(=O)/C=C/c3cc(OC)c(OC)c(OC)c3)ccc2N2CCCCC2)cc1,50.6% (active)
6,O=S(=O)(Cc1noc(-c2ccc(OC(F)(F)F)cc2)n1)c1ccc(F)cc1,15.8% (inactive)
7,COc1cc(C(=O)OC2CCOC2=O)c([N+](=O)[O-])cc1OC (configuration not stated),-3.6% (inactive)
8,Brc1ccccc1/C=N/Nc1nc2ccccc2o1,-4.3% (inactive)
9,CCOCCCN(C)C1CCN(C(=O)c2oc3ccccc3c2NC(=O)COc2cccc(C)c2)CC1,1.2% (inactive)
10,Cc1ccc(C(=O)C(=S)N2CCOCC2)cc1,-7.7% (inactive)
11,CC1(c2ccc(Cl)cc2)NC(=O)N(CC(=O)c2ccc3c(c2)OCO3)C1=O (configuration not stated),11.3% (inactive)
12,Cc1ccccc1-n1c(C)cc(/C=N/NC(=O)c2ccc(CN3CCOCC3)cc2)c1C,-7.5% (inactive)
13,CN1CCOC1c1ccc(C2OCCN2C)cc1 (configuration not stated),-6.4% (inactive)
14,CCCCN(CC(=O)Nc1cccc(S(=O)(=O)N2CCCC2)c1)Cc1nc2ccccc2c(=O)[nH]1,8.2% (inactive)
15,Cc1cccc(Nc2nc3c(S(=O)(=O)c4ccccc4)nnn3c3ccccc23)c1C,-3.1% (inactive)
16,O=C(CC(O)(C(F)(F)F)C(F)(F)F)Nc1ccc(Cl)c(Cl)c1,22.2% (inactive)
17,Cc1ccc(C)c(Cn2cnc3c(oc4ccccc43)c2=O)c1,16.6% (inactive)
18,O=C(COC(=O)c1ccccc1Cl)NC1CCCCCCC1,8.2% (inactive)
19,CC1CCN(c2ccc(C(=O)NCc3ccc4c(c3)OCO4)cc2[N+](=O)[O-])CC1,13.7% (inactive)
20,O=C(Nc1ccccc1Cl)/C(Cl)=C(\Cl)S(=O)c1ccccc1 (configuration not stated),73.7% (active)
21,Cc1c(C(=O)NC(C)C2CC3CCC2C3)cccc1[N+](=O)[O-] (configuration not stated),11.2% (inactive)
22,COc1ccc(S(=O)(=O)N2CCOCC2)cc1NC(=O)c1ccc(OCC(C)C)c(OC)c1,27.8% (inactive)

row,Structure (SMILES),inhibition
1,CN(C)c1ccc(/C=C/C(=O)c2ccc(C(C)(C)C)cc2)cc1[N+](=O)[O-],74.2% (active)
2,O=C(Nc1ccc(C(F)(F)F)cc1)c1cccc(-n2cnnn2)c1,64.5% (active)
3,Cc1ccc(NC(=O)[C@H](Cc2ccccc2)NC(=O)CC[C@H]2O[C@@H](n3ccc(=O)[nH]c3=O)[C@H](O)[C@@H]2O)cc1C,-9.9% (inactive)
4,Cc1cccc(CS(=O)(=O)c2ncc(Cl)c(C(=O)Nc3ccc(F)cc3)n2)c1,56.5% (active)
5,COc1ccccc1-c1nc(C(F)(F)F)c(OC)o1,-1.4% (inactive)
6,O=C(NCCNc1ccc([N+](=O)[O-])cc1)c1cccc2c(Br)cccc12,37.6% (inactive)
7,O=C(NC1=NCCS1)c1ccc(Cl)s1,-11.9% (inactive)
8,COc1ccc(C2Nc3ccccc3C(=O)N2c2ccc(Cl)cc2)cc1Cn1cc([N+](=O)[O-])cn1 (configuration not stated),69.9% (active)
9,COc1ccc(-c2nc3cnccn3c2NC2CCCCC2)cc1-c1cccc(Cl)c1,32.3% (inactive) and 25.3% (inactive)
10,C#CCN(C[C@@H]1[C@@H](OC(=O)NC2CC2)[C@@H](OC(=O)NC2CC2)Cn2c(=O)ccc(=O)n21)S(=O)(=O)c1ccc(C)cc1,-8% (inactive)
11,CC(C)c1ccc(C(=O)OC2CCOC2=O)cc1 (configuration not stated),-2.3% (inactive)
12,COc1ccc(CN2C(CC(=O)Nc3cccnc3)c3ccc(C(F)(F)F)cc3S2(=O)=O)cc1 (configuration not stated),14.3% (inactive)
13,Cc1cc(Nc2cccc(F)c2)n2ncnc2n1,-2.8% (inactive)
14,O=C(O)c1ccccc1-c1ccccc1C(=O)Nc1ccccc1Br,-0.4% (inactive)
15,O=C(CCC1CCCCC1)Nc1cc(C(F)(F)F)ccc1N1CCOCC1,34.3% (inactive)
16,CNC[C@@H]1Oc2c(NS(C)(=O)=O)cccc2C(=O)N([C@@H](C)CO)C[C@H]1C,-11.2% (inactive)
17,CCOC(=O)c1ccc(-c2ccc3ncnc(N(C)Cc4sccc4C)c3c2)o1,26.5% (inactive)
18,O=C(NCc1ccco1)/C(=C/c1cccc([N+](=O)[O-])c1)NC(=O)c1ccco1,38.7% (inactive)
19,CN1CCN(S(=O)(=O)c2ccc(Nc3ccc(F)cc3)nc2)CC1,-0.3% (inactive)
20,COc1ccc(C2=NN(C(=O)c3ccccc3C(=O)O)C(c3ccccc3O)C2)cc1 (configuration not stated),-6.4% (inactive)
21,Cc1ccc(S/C(=N\S(=O)(=O)c2ccc(Cl)cc2)c2ccccc2)cc1,57.1% (active)
22,CC(NC(=O)c1ccco1)c1ccc2c(c1)OCO2 (configuration not stated),-6.5% (inactive)

row,Structure (SMILES),inhibition
1,S=c1[nH]c2ccccc2c2ccccc12,-0.9% (inactive)
2,O=C(Nc1ccc(S(=O)(=O)N2CCCCCC2)cc1)c1c(F)cccc1F,12% (inactive)
3,O=C(Nc1ccccc1)c1nnsc1S(=O)(=O)c1ccc(Cl)cc1,69.7% (active)
4,COc1ccc(/C=C(/NC(=O)c2ccco2)C(=O)Nc2ccc(C(C)=O)cc2)cc1,-1.1% (inactive)
5,N[C@@H](Cc1ccccc1)C(=O)N1CCC(C(=O)NCC(=O)Nc2ccc(F)cc2)CC1,-6.7% (inactive)
6,O=C(N/N=C/c1cc([N+](=O)[O-])ccc1O)/C(=C\c1cccs1)NC(=O)c1ccccc1,56.5% (active)
7,COc1cc(C2C(C(=O)c3cccs3)=C(O)C(=O)N2CCN2CCOCC2)ccc1OCCC(C)C (configuration not stated),0.8% (inactive)
8,Cc1nnc(-c2ccc(Oc3ccc(C)c(C)c3)c([N+](=O)[O-])c2)o1,21.4% (inactive)
9,Cc1cc(C(=O)OCC(=O)Nc2ccccc2Cl)c(C)o1,7.5% (inactive)
10,CC(=O)Nc1ccc2c3c(ccc([N+](=O)[O-])c13)CC2,-4% (inactive)
11,CCN1CCN(c2sc(S(C)(=O)=O)nc2S(=O)(=O)c2ccc(Cl)cc2)CC1,-2.8% (inactive)
12,COc1ccc(-c2nc3cnccn3c2NC(C)(C)CC(C)(C)C)cc1O,55% (active)
13,Cc1ccc2oc(=O)c3cnn(CC(=O)N4CCCCCC4)c3c2c1,0.5% (inactive)
14,COc1cccc(-c2sc3ccc(OC)cc3c2-c2ccc(OCCN3CCCCC3)cc2)c1,15.5% (inactive)
15,Cn1c(=O)[nH]c(=O)c2c1nc(NCCCn1ccnc1)n2Cc1cccc(Br)c1,-2.6% (inactive)
16,Clc1ccc2c(c1)C1=C(C(c3ccncc3)O2)C(c2ccc(Br)cc2)n2ncnc2N1 (configuration not stated),71.3% (active)
17,CN(C)C(=O)CCc1ccc2c3c([nH]c2c1)[C@]1(CCC2CCCC2)[C@@H](C(=O)N2CCOCC2)C[C@H](CC(=O)NCc2ccco2)C(=O)N1CC3,21.1% (inactive)
18,CCOC(=O)CN1C(=O)C(=O)c2cc(C)ccc21,-7% (inactive)
19,O=C(Nc1ccc(N2C(=O)c3cccc4cccc(c34)C2=O)cc1)c1ccc(N2CCCCC2)c([N+](=O)[O-])c1,56.4% (active)
20,NC(=O)COC(=O)c1sc2cc(F)ccc2c1Cl,5% (inactive)
21,CCCOc1ccc(/C(O)=C2/C(=O)C(=O)N(CCN(C)C)C2c2ccc(OC)c(OC)c2)cc1 (configuration not stated),-4.4% (inactive)
22,CCCN1CCN(C(=O)Cn2ncc3ccccc32)CC1,-2.9% (inactive)

row,Structure (SMILES),inhibition
1,CCCCCOC(=O)c1ccc(N2C(=O)C3C4C=CC(C4)C3C2=O)cc1 (configuration not stated),83.5% (active)
2,CCCCNC(=O)OC1CC2CC1[C@H]1CCCCN1C2=O (some centres not stated),-13% (inactive)
3,Cc1ccc(S(=O)(=O)NCC(=O)N(CC(=O)NCC2CCCO2)c2cccc(F)c2)cc1 (configuration not stated),-4.4% (inactive)
4,CCN1C(=O)[C@H]2[C@@H](c3ccc(SC4CCCCC4)c(OC)c3)N[C@@](Cc3ccccc3)(C(=O)OC)[C@H]2C1=O,63.1% (active)
5,Cc1ccc(C(=O)N/C(=C/C=C/c2ccccc2)C(=O)NCc2ccco2)cc1,10.2% (inactive)
6,COc1ccc(S(=O)(=O)N(CCCN2CCCC2=O)Cc2cc3c(C)ccc(C)c3[nH]c2=O)cc1,-3% (inactive)
7,CCCn1c(N)c(C(=O)CSc2nc3ccccc3c(=O)n2-c2ccc(OC)cc2)c(=O)[nH]c1=O,-0.6% (inactive)
8,CCN(CCCNC(=O)CSc1cc(=O)n(C)c2cc(Cl)ccc12)Cc1ccccc1,1.5% (inactive)
9,O=C(NCCN1CCOC1=O)C1CCC(=O)N(CCc2ccc(Cl)cc2)C1 (configuration not stated),0.7% (inactive)
10,CCOc1ccccc1NC(=O)C12CC3CC(C1)CC(c1ccc(C)cc1)(C3)C2,33.7% (inactive)
11,COc1ccc(NS(=O)(=O)c2cc(NC(=O)C3CCCCC3)ccc2N2CCOCC2)cc1,10.3% (inactive)
12,CN(C)C(CNC(=O)Cc1ccc([N+](=O)[O-])cc1)c1ccccc1 (configuration not stated),3.9% (inactive)
13,CC(=O)N(Cc1cccs1)C1CCOC(C)(C)C1 (configuration not stated),-7.2% (inactive)
14,Cc1nnsc1S(=O)(=O)Cc1ccccc1Cl,-6.8% (inactive)
15,O=C(c1ccc(Cl)c([N+](=O)[O-])c1)N1CCN(c2ccccc2)CC1,53.6% (active)
16,COc1ccc(Cl)cc1NS(=O)(=O)c1cccc(C(=O)NCC2CCCO2)c1 (configuration not stated),-3.9% (inactive)
17,OC(CN1C2=NCCCN2c2ccccc21)c1ccc(Br)cc1 (configuration not stated),-4.6% (inactive)
18,O=C(NCCCn1ccnc1)C(=O)NCC1OCCN1S(=O)(=O)c1cc(F)ccc1F (configuration not stated),-10.1% (inactive)
19,CC1(C)CC(=O)c2c(n(S(=O)(=O)c3ccccc3)c3ccc(NS(=O)(=O)c4ccccc4)cc23)C1,79.6% (active)
20,CC(C)CC(=O)c1c[nH]c(C(=O)NCc2ccccc2)c1,-3.6% (inactive)
21,Cc1cc(C(=O)COc2ccccc2[N+](=O)[O-])c(C)n1-c1cccc(S(=O)(=O)N2CCOCC2)c1,58.7% (active)

# Source: PubChem BioAssay AID602261 (Sanford-Burnham Center for Chemical Genomics, 2012)
